Assay outcomes from PubChem BioAssay.
Most compounds without a hit are left out; they make up all but 6.9% or so of the library.
Cy5 interf NS3h: Cy5 fluorescence interference, HCV helicase counter-screen. Cy5-dT15 DNA with NS3h; actives lie on both sides; signal over control mean, under 1 quenches. AID 720488. fluorescence interference ratio at 100 µM. actives 6% (n = 16,000);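 active = compound fluorescence over control fluorescence at most 0.8, a quencher, or at least a set upper limit, an enhancer; inactive = ratio between 0.8 and the set upper limit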
NS3h inh CB: blocks HCV NS3 helicase binding to DNA; NS3h Cy5-dT15 DNA binding, fluorescence polarization; inhibition, % at 100 µM; actives 1.6% (n = 16,000); AID 687043;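 active = inhibition above the average over every tested compound plus 3 SD, cut at about 40% in these data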
Large screens that a line does not name were inactive.

CC(C)COc1ccc(C(=O)Nc2cccc([N+](=O)[O-])c2)cc1	none
Cc1ccccc1CN1CCN(S(C)(=O)=O)CC1	none
O=[N+]([O-])c1ccc(-c2cn3c(n2)sc2ccccc23)cc1	Cy5 interf NS3h 0.65
O=C(c1cc2nc(-c3cccs3)cc(C(F)(F)F)n2n1)N1CCc2ccccc2C1	none
CCOC(=O)C1=C(C)N=c2s/c(=C/c3ccccn3)c(=O)n2C1c1ccccc1Cl (configuration not stated)	none
Cc1cccc(C(=O)Nc2nc3ccc(Br)cc3s2)c1	none
CC(C)(C)NC(=O)c1nn2c(C(F)(F)F)cc(-c3ccccc3)nc2c1Br	Cy5 interf NS3h 0.636
CC(=C\c1ccccc1)/C=C1/SC(=O)N(c2ccc(Cl)cc2)C1=O	Cy5 interf NS3h 0.78
CCCOc1ccc(/C=C/C(=O)Nc2ccc(S(=O)(=O)Nc3ncccn3)cc2)cc1OC	none
COc1ccc(S(=O)(=O)N2CCN(C(=O)c3cccc(F)c3)CC2)cc1	none
Cc1ccc(N2C(=O)/C(=C/c3ccc(OCc4cccc(C(=O)O)c4)cc3)C(=O)NC2=S)cc1	none
CCN(CC)c1ccc(C(=O)Nc2ccccc2Cl)cc1	none
Cc1cc(C)c(OCC(=O)Nc2ccc(Br)cc2)c(C)c1	none
COc1ccccc1OCCNC(=O)c1ccccc1I	none
CCOC(=O)/C(=N/O)C1=NC(C)(C)C(C)c2ccccc21 (configuration not stated)	none
COc1ccc(/C=C2/N=C(c3ccc(Br)cc3)OC2=O)cc1	Cy5 interf NS3h 1.2
CC(=O)OCCCN1C(=O)c2ccc(S(=O)(=O)c3ccc4c(c3)C(=O)N(CCCOC(C)=O)C4=O)cc2C1=O	none
N/C(=N/OC(=O)c1ccc(Br)cc1)c1ccc([N+](=O)[O-])cc1	none
O=C(NC(=S)Nc1ccc([N+](=O)[O-])cc1Cl)c1ccco1	none
O=C(CSc1nc2ccccc2o1)OCC(=O)c1ccc(F)cc1	none
N/C(=N/OC(=O)COc1ccc2ccccc2c1)c1ccccn1	none
CCN(CC)/C(=N\OCc1ccc(Cl)cc1Cl)c1nonc1N	Cy5 interf NS3h 0.67
CCN(CC)C(=O)CN(c1ccc(OC)c(Cl)c1)S(=O)(=O)c1ccccc1	none
C=CCc1ccccc1OCCOc1c(Br)cc(/C=N\n2cnnc2)cc1OC	none
CNCCOc1cc(C)nc(-c2ccccc2)n1	none
COc1ccc(N=C2C(=O)Nc3ccc(C)c(Br)c32)cc1	Cy5 interf NS3h 0.66
O=C(CSc1nc2ccccc2o1)c1ccc(-c2ccccc2)cc1	Cy5 interf NS3h 0.628
CSc1ccc(S(=O)(=O)N(CC(=O)Nc2ccc(C(C)=O)cc2)c2ccc(C)cc2)cc1	Cy5 interf NS3h 0.73
COc1cccc(NC(=O)CSc2nc3ccccc3o2)c1	Cy5 interf NS3h 0.666
O=C1OC(/C=C/c2ccccc2)=NC/1=C/c1ccccc1	Cy5 interf NS3h 0.78
COc1ccccc1C=C1C(=O)c2ccccc2C1=O	none
N/C(Cc1ccc([N+](=O)[O-])cc1)=N/OC(=O)COc1ccc2ccccc2c1	none
CC(=O)Nc1ccc(N2C(=O)C3C4c5ccccc5C(c5ccccc54)C3C2=O)cc1Cl (configuration not stated)	none
Cc1ccc(NC(=O)c2cc3ccccc3cc2O)c(C)c1	Cy5 interf NS3h 0.77
O=C(COc1cccc2ccccc12)Nc1ccc2c(c1)OCCO2	Cy5 interf NS3h 0.68
COC(=O)c1ccc(C(=O)OC)c(NC(=O)CC(c2ccccc2)c2ccccc2)c1	Cy5 interf NS3h 0.745
Cc1ccc(/C=C/C(=O)NC(=S)Nc2ccc(S(N)(=O)=O)cc2)cc1	none
CC(=O)C(C(C)=O)C1=CC(=O)C(=O)c2ccccc21	Cy5 interf NS3h 0.53
CCOC(=O)C1=C(C)N=c2s/c(=C\c3ccc([N+](=O)[O-])o3)c(=O)n2C1c1cccs1 (configuration not stated)	none
O=C(O)CCCC(=O)OCc1ccco1	NS3h inh CB 48
O=c1c(C=C(O)c2ccc([N+](=O)[O-])cc2)nc2ccccc2n1-c1ccccc1	none
COC(=O)c1ccc(-c2ccc(/C=c3/sc4nc5ccccc5n4c3=O)o2)cc1	none
COc1cc(NC(=O)COc2cccc(C)c2)c(C(=O)O)cc1OC	none
O=C1C2C3C=CC(C3)C2C(=O)N1c1cccc(Oc2cccc(Oc3cccc(N4C(=O)C5C6C=CC(C6)C5C4=O)c3)c2)c1 (configuration not stated)	none
O=C(COc1cccc([N+](=O)[O-])c1)Nc1cccc(-c2nc3ccccc3[nH]2)c1	none
COC(C)(C)CNS(=O)(=O)c1ccc(C)cc1	Cy5 interf NS3h 0.74
Cc1ccccc1NCn1c(=S)oc2ccccc21	Cy5 interf NS3h 0.65
COc1ccccc1C(=O)Nc1cccc(C(F)(F)F)c1	none
Cc1c(Cl)cccc1NC(=O)Cn1cnc([N+](=O)[O-])n1	none
COc1ccc(/C=C2\C=C(c3ccc(Br)cc3)OC2=O)c(C)c1	none
COc1ccc(C)cc1NC(=O)Cc1ccccc1[N+](=O)[O-]	none
CCCNC(=O)C(=O)NCCc1ccc(OC)c(OC)c1	none
CCOc1ccc(S(=O)(=O)N(CC(=O)Nc2ccc(C)cc2)c2ccc(C)cc2)cc1	none
CS(=O)(=O)N1CCN(Cc2ccccc2C(F)(F)F)CC1	Cy5 interf NS3h 0.554
CCN1C(=O)/C(=C\c2ccc(-c3ccc(I)cc3)o2)SC1=S	Cy5 interf NS3h 0.718
CCOc1ccccc1NC(=O)CSc1nnc(C)s1	Cy5 interf NS3h 0.68
Cc1cc(C)c(OCCCCN2CCCC2)c(Cl)c1	none
O=C1C2=C(Nc3[nH]n(-c4ccccc4)c(=O)c3C2c2ccccc2)c2ccccc21 (configuration not stated)	Cy5 interf NS3h 0.76
O=C(Nc1ccc2c(c1)Cc1ccccc1-2)c1cc(Br)ccc1Cl	none
CCc1ccccc1N(CC(=O)Nc1ccccc1C(=O)OC)S(C)(=O)=O	none
COc1ccc(CCNC(=O)COc2cccc3ccccc23)cc1	none
Cc1ccc2cc(C3=C/C(=C/c4ccc([N+](=O)[O-])o4)C(=O)O3)ccc2c1	Cy5 interf NS3h 0.77
O=C(COc1ccc(Br)cc1)NNC(=O)c1ccccc1	none
O=C(/C=C/c1ccc(-c2cccc([N+](=O)[O-])c2)o1)c1cccs1	none
O=C(O)c1ccc(NC(=O)c2ccccc2F)c(NC(=O)c2ccccc2F)c1	none
Cc1cccc(/C=C2/SC(=S)N(C)C2=O)c1	Cy5 interf NS3h 0.678
CN1CCN(c2ccc([N+](=O)[O-])c(NCc3ccc(Cl)cc3)c2)CC1	none
N/C(Cc1ccc(Cl)cc1Cl)=N/OC(=O)COc1ccccc1	none
CN1C(=O)/C(=C\c2ccsc2)SC1=S	Cy5 interf NS3h 0.692
O=C1OC2C=CC(Br)=CC2C=C1C(=O)N1CCSC1c1ccc2c3c(cccc13)CC2 (configuration not stated)	none
CCOc1ccc(NC(=S)NCCc2ccc(S(N)(=O)=O)cc2)cc1	none
COc1ccc(C(=O)OCCCN2C(=O)c3ccccc3C2=O)cc1	Cy5 interf NS3h 0.616
COc1ccc2c(c1[N+](=O)[O-])CCC/C2=N\OC(=O)c1cccc2ccccc12	none
O=C1OC2C=CC(Br)=CC2=CC1C(=O)N1CCSC1c1ccccc1Cl (configuration not stated)	Cy5 interf NS3h 0.73
N#Cc1c(N=CN2CCCCC2)sc2c1CCCC2	none
O=[N+]([O-])c1ccc(N2CCNCC2)cc1Sc1cccc2cccnc12	Cy5 interf NS3h 0.75
